Data from the supplement of paper PMC11537057.
Counter-ions that a name gives are not always drawn. ± gives the standard deviation of the averaged measurements. The full ranking holds about 1,700 compounds; the median of “cell number in HSV-1-infected wells relative to infected DMSO wells (H2B-RFP signal)” is about 100, and the highest 2% start at about 140. This excerpt belongs to a sample that is enriched for the highest values.

Test system: A549 infected with HSV-1
Assay: cell number in HSV-1-infected wells relative to infected DMSO wells (H2B-RFP signal); higher = more surviving cells (uninfected or antiviral-protected wells give about 200%; low = toxicity)
Conditions: 10 µM; 48 h; MOI: 0.1
Description: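 Selleck FDA-approved library (L1300) screened in duplicate at 10 µM on A549 H2B-mRuby cells in 384-well plates, infected with HSV-1 strain 17 YFP-ICP4 at MOI 0.1 one hour before drug addition. Imaged after 2 days at 37°C. Cell growth (H2B-RFP) and infection (ICP4-YFP) are expressed as % of DMSO-treated wells. Hits: growth >90% and infection <20% of DMSO.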

| SMILES | cell number in HSV-1-infected wells |
| --- | --- |
| Clc1ccc2c(c1)CCc1cccnc1C2=C1CCNCC1 [Desloratadine] | 116 ± 6.4% |
| C[C@H](CCC(=O)O)[C@H]1CC[C@H]2[C@@H]3C(=O)C[C@@H]4CC(=O)CC[C@]4(C)[C@H]3CC(=O)[C@]12C [Dehydrocholic acid] | 89.8 ± 1.7% |
| COc1cc2c(cc1Cc1cccc(Cl)c1F)c(=O)c(C(=O)O)cn2[C@H](CO)C(C)C [Elvitegravir (GS-9137, JTK-303)] | 105 ± 10% |
| CCCc1ncc(C[n+]2ccccc2C)c(N)n1 [Amprolium HCl] | 105 ± 10% |
| CC[C@H](C)[C@H](NC(=O)[C@@H]1CCCN1C(=O)CNC(=O)[C@H](Cc1ccccc1)NC(=O)[C@H](CC(N)=O)NC(=O)[C@H](CC(N)=O)NC(=O)[C@H](CO)NC(=O)[C@H](CO)NC(=O)[C@H](Cc1c[nH]cn1)NC(=O)[C@@H](NC(=O)[C@H](CC(C)C)NC(=O)[C@H](Cc1ccccc1)NC(=O)[C@H](CC(N)=O)NC(=O)[C@H](C)NC(=O)[C@H](CC(C)C)NC(=O)[C@H](CCCNC(=N)N)NC(=O)[C@H](CCC(N)=O)NC(=O)[C@@H](NC(=O)[C@H](C)NC(=O)[C@@H]1CSSC[C@H](NC(=O)[C@@H](N)CCCCN)C(=O)N[C@@H](CC(N)=O)C(=O)N[C@@H]([C@@H](C)O)C(=O)N[C@@H](C)C(=O)N[C@@H]([C@@H](C)O)C(=O)N1)[C@@H](C)O)C(C)C)C(=O)N[C@@H](CC(C)C)C(=O)N1CCC[C@H]1C(=O)N1CCC[C@H]1C(=O)N[C@H](C(=O)N[C@@H](CC(N)=O)C(=O)N[C@H](C(=O)NCC(=O)N[C@@H](CO)C(=O)N[C@@H](CC(N)=O)C(=O)N[C@H](C(=O)N[C@@H](Cc1ccc(O)cc1)C(N)=O)[C@@H](C)O)C(C)C)[C@@H](C)O [Pramlintide Acetate] | 134 ± 20% |
| CC(C)[C@H](N)C(=O)OCC(CO)OCn1cnc2c(=O)[nH]c(N)nc21 (some centres undefined) [Valganciclovir HCl] | 207 ± 2.2% |
| O=C(O)c1cccc(-c2noc(-c3ccccc3F)n2)c1 [Ataluren (PTC124)] | 116 ± 9.6% |
| CN(C)CCOC(c1ccccc1)c1ccccc1 [Diphenhydramine HCl] | 102 ± 25% |
| CN(C)CCOC(c1ccc(Cl)cc1)c1ccccn1 (centres undefined) [CarbinoxaMine Maleate] | 148 ± 27% |
| CN(C)CCC(c1ccc(Cl)cc1)c1ccccn1 (centres undefined) [Chlorpheniramine Maleate] | 94.3 ± 16% |
| CC1(C)S[C@@H]2[C@H](NC(=O)[C@H](C(=O)O)c3ccsc3)C(=O)N2[C@H]1C(=O)O [Ticarcillin sodium] | 95.4 ± 22% |
| CC(C)(C)c1cc(C(C)(C)C)c(NC(=O)c2c[nH]c3ccccc3c2=O)cc1O [Ivacaftor (VX-770)] | 64.8 ± 7% |
| Cc1ccc(C(=O)N(CCCN)[C@@H](c2nc3cc(Cl)ccc3c(=O)n2Cc2ccccc2)C(C)C)cc1 | 12.9 ± 5.4% |
| Nc1c(CC(=O)O)cccc1C(=O)c1ccccc1 [Amfenac Sodium Monohydrate] | 115 ± 14% |
| Cc1c(Cl)cccc1Nc1ccccc1C(=O)O [Tolfenamic Acid] | 120 ± 2% |
| Cc1cccc(Nc2ccccc2C(=O)O)c1C [Mefenamic Acid] | 94.2 ± 6% |
| Cc1ccc(Cl)c(Nc2ccccc2C(=O)O)c1Cl [Meclofenamate Sodium] | 156 ± 21% |
| O=C(c1ccc(F)c(F)c1Nc1ccc(I)cc1F)N1CC(O)([C@@H]2CCCCN2)C1 [Cobimetinib (GDC-0973, RG7420)] | 32.6 ± 21% |
| CC(=O)c1cc2c(o1)C(=O)c1ccccc1C2=O [Napabucasin] | 27.4 ± 21% |
| CCOc1cc(N)c(Cl)cc1C(=O)NCC1CN(Cc2ccc(F)cc2)CCO1 (centres undefined) [Mosapride Citrate] | 89.7 ± 13% |
| CCOc1cc(N)c(Cl)cc1C(=O)NCC1CN(Cc2ccc(F)cc2)CCO1 (centres undefined) [Mosapride] | 92.8 ± 14% |
| Cc1cccc(C)c1N(CC(=O)Nc1ccc(-c2ncon2)cc1)C(=O)C1CCS(=O)(=O)CC1 [Amenamevir] | 214 ± 5.9% |
| O=C1CC[C@@H](C(=O)N2CSC[C@H]2C(=O)O)N1 [Pidotimod] | 82.1 ± 7.1% |
| CCOc1ccc(Cc2cc([C@]34OC[C@](CO)(O3)[C@@H](O)[C@H](O)[C@H]4O)ccc2Cl)cc1 [Ertugliflozin] | 116 ± 8.7% |
| O=C([O-])c1ccccc1.[Na+] [Sodium benzoate] | 83.2 ± 14% |
| COC(=O)N(C)c1c(N)nc(-c2nn(Cc3ccccc3F)c3ncccc23)nc1N [Riociguat (BAY 63-2521)] | 108 ± 15% |
| CCN1CCC[C@H]1CNC(=O)c1cc(S(N)(=O)=O)ccc1OC [Levosulpiride] | 94.939 ± 0.086% |

| SMILES | cell number in HSV-1-infected wells |
| --- | --- |
| Cc1c(F)cc(C(=O)NC2CC2)cc1-c1ccc(C(=O)NCC(C)(C)C)cn1 | 145 ± 44% |
| N[C@@H](CCC(=O)O)C(=O)[O-].[Na+] [L-Glutamic acid monosodium salt] | 94.5 ± 4.2% |
| CC(C)CCCCC(=O)N[C@@H](CCN)C(=O)N[C@H](C(=O)N[C@@H](CCN)C(=O)N[C@H]1CCNC(=O)[C@H]([C@@H](C)O)NC(=O)[C@H](CCN)NC(=O)[C@H](CCN)NC(=O)[C@H](CC(C)C)NC(=O)[C@@H](Cc2ccccc2)NC(=O)[C@H](CCN)NC1=O)[C@@H](C)O [Polymyxin B sulphate] | 132 ± 31% |
| COCC(=O)Nc1c(I)c(C(=O)NCC(O)CO)c(I)c(C(=O)N(C)CC(O)CO)c1I (centres undefined) [Iopromide] | 111 ± 26% |
| CC(=O)N(CC(O)CN(C(C)=O)c1c(I)c(C(=O)NCC(O)CO)c(I)c(C(=O)NCC(O)CO)c1I)c1c(I)c(C(=O)NCC(O)CO)c(I)c(C(=O)NCC(O)CO)c1I (centres undefined) [Iodixanol] | 79.6 ± 3% |
| O=C(NCC(O)CO)c1c(I)c(C(=O)NCC(O)CO)c(I)c(N(CCO)C(=O)CO)c1I (centres undefined) [Ioversol] | 146 ± 6.8% |
| CC(=O)Oc1ccc(C(c2ccc(OC(C)=O)cc2)c2ccccn2)cc1 [Bisacodyl] | 87.8 ± 16% |
| CC[C@H](C)[C@@H]1NC(=O)[C@H](CCCNC(=N)N)NC(=O)[C@H](CC(=O)O)NC(=O)[C@H](CCSC)NC(=O)[C@H](CCCNC(=N)N)NC(=O)CNC(=O)CNC(=O)[C@H](Cc2ccccc2)NC(=O)[C@@H](NC(=O)[C@H](CO)NC(=O)[C@H](CO)NC(=O)[C@H](CCCNC(=N)N)NC(=O)[C@H](CCCNC(=N)N)NC(=O)[C@H](CC(C)C)NC(=O)[C@@H](N)CO)CSSC[C@@H](C(=O)N[C@@H](CC(N)=O)C(=O)N[C@@H](CO)C(=O)N[C@@H](Cc2ccccc2)C(=O)N[C@@H](CCCNC(=N)N)C(=O)N[C@@H](Cc2ccc(O)cc2)C(=O)O)NC(=O)CNC(=O)[C@H](CC(C)C)NC(=O)CNC(=O)[C@H](CO)NC(=O)[C@H](CCC(N)=O)NC(=O)[C@H](C)NC(=O)CNC1=O [Carperitide Acetate] | 131 ± 1.4% |
| O=C(O)CCCC[C@@H]1CCSS1 (racemic) [Thioctic acid] | 134 ± 60% |
| CC(C)C(=O)Nc1ccc([N+](=O)[O-])c(C(F)(F)F)c1 [Flutamide] | 110 ± 2.2% |
| CC1(C)NC(=O)N(c2ccc([N+](=O)[O-])c(C(F)(F)F)c2)C1=O [Nilutamide] | 150 ± 36% |
| CNC(=O)c1ccc(N2C(=S)N(c3ccc(C#N)c(C(F)(F)F)c3)C(=O)C2(C)C)cc1F [Enzalutamide (MDV3100)] | 95.9 ± 2.1% |
| OC1CC2CCC(C1)N2 (centres undefined) [Nortropine Hydrochloride] | 105 ± 10% |
| COC(=O)C1=C(C)NC(C)=C(C(=O)OC2CCCN(Cc3ccccc3)C2)C1c1cccc([N+](=O)[O-])c1 (centres undefined) [Benidipine HCl] | 85.5 ± 9.3% |
| CCC[C@@H]1C[C@@H](C(=O)N[C@@H]([C@H]2O[C@H](SC)[C@H](O)[C@@H](O)[C@H]2O)[C@@H](C)O)N(C)C1 [Lincomycin HCl] | 133 ± 16% |
| CCC[C@@H]1C[C@@H](C(=O)N[C@@H]([C@H]2O[C@H](SC)[C@H](O)[C@@H](O)[C@H]2O)[C@H](C)Cl)N(C)C1 [Clindamycin HCl] | 99.4 ± 5.8% |
| CCC[C@@H]1C[C@@H](C(=O)N[C@@H]([C@H]2O[C@H](SC)[C@H](O)[C@@H](O)[C@H]2O)[C@@H](C)O)N(C)C1 [Lincomycin Hydrochloride Monohydrate] | 150 ± 39% |
| CCC[C@@H]1C[C@@H](C(=O)N[C@@H]([C@H]2O[C@H](SC)[C@H](O)[C@@H](O)[C@H]2O)[C@H](C)Cl)N(C)C1 [Clindamycin] | 88 ± 4% |
| CCC[C@@H]1C[C@@H](C(=O)N[C@@H]([C@H]2O[C@H](SC)[C@H](OP(=O)(O)O)[C@@H](O)[C@H]2O)[C@H](C)Cl)N(C)C1 [Clindamycin Phosphate] | 101 ± 12% |
| CCOc1cc2ncc(C#N)c(Nc3ccc(OCc4ccccn4)c(Cl)c3)c2cc1NC(=O)/C=C/CN(C)C [Neratinib (HKI-272)] | 63.62 ± 0.22% |
| CC(C)(Oc1ccc(Cl)cc1)C(=O)OCCOC(=O)c1cccnc1 [Etofibrate] | 129 ± 12% |
| OCc1cc([C@@H](O)CNCCCCCCOCCOCc2c(Cl)cccc2Cl)ccc1O [Vilanterol Trifenate] | 25.9 ± 8.8% |
| N[C@@H](Cc1ccc(N(CCCl)CCCl)cc1)C(=O)O [Melphalan] | 72.2 ± 27% |
| CCOc1ccccc1OCCN[C@H](C)Cc1ccc(OC)c(S(N)(=O)=O)c1 [Tamsulosin hydrochloride] | 132 ± 8.6% |
| COc1ccc2c(c1)[C@]13CCCC[C@@H]1[C@H](C2)N(C)CC3 [Dextromethorphan hydrobromide hydrate] | 146 ± 7.2% |
| Cc1ccc2c(c1)[C@]13CCCC[C@@H]1[C@H](C2)N(C)CC3 [Dimemorfan phosphate] | 127 ± 24% |
| C=C1/C(=C\C=C2/CCC[C@]3(C)[C@@H]([C@H](C)/C=C/[C@H](C)C(C)C)CC[C@@H]23)C[C@@H](O)C[C@@H]1O [Doxercalciferol] | 100 ± 23% |
